ARNT-TACC3 inh – disruptors of human ARNT/TACC3 interaction; inhibition, % at 9.99 µM; actives 0.66% (n = 390,000); Q9Y6A5; AlphaScreen His-ARNT PAS-B/GST-TACC3 binding, luminescence; TACC3 fragment carries E629A point mutation;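 active means mean inhibition of replicates at least 50% and at least half of replicates each reaching 50%; inconclusive means half or more replicates reach 50% but mean below 50%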;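 further: 0% = complete ARNT plus TACC3 wells and 100% = ARNT alone without TACC3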
Mot1-301 SUMO – inhibitors of SUMOylation pathway: yeast Mot1-301 growth rescue. S. cerevisiae Mot1-301 growth rescue, ATP luminescence, 38.5C; percent above DMSO median, 100 means doubled. growth rescue, % at 18.8 µM. actives 1% (n = 320,000);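 active means every valid replicate shows activation above 250% relative to neutral control wells; inactive means the rest, any valid replicate at or below 250%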;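 further: OY570 slx delta 5 strain wells were the positive control but not used for scaling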
A1 inh – inhibitors of the anti-apoptotic protein A1, read as caspase activation. MEF A1-2A-BIM cells, Caspase-Glo 3/7 luminescence, 3 h; percent of clofoctol response, vehicle zero. caspase activation, % (concentration not given with the values). actives 0.066% (n = 330,000);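 active means over half of replicate activation scores above 10%, or exactly half above 10 with the replicate mean above 10; inconclusive means replicate mean below 10 yet half the replicates above 10; inactive means over half of replicates below 10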
aDG glyco act – alpha-DG glycosylation activation; Pro5-aDG cells, alpha-DG glycosylation AlphaScreen (IIH6); 0% Pro5, 100% B10-LARGE cell signal; activation, % at 10 µM; actives 0.22% (n = 360,000); AID 624168;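 active means activation of at least 8% versus controls, or a plate z-score of at least 8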;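 further: Pro5 are CHO cells carrying HIG-tagged alpha-DG that lacks glycosylation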
AI-2 QS mod – modulates the Vibrio harveyi AI-2 quorum sensing system. Vibrio harveyi JMH597 AI-2 luminescence/OD600 ratio, 9 h; stronger effect = lower value; strain lacks LuxN and CqsS sensors; 0 = neutral-control median. activity change, % at 7.5 µM. actives 0.4% (n = 300,000). AID 2094; in the data active means activity change below about -75%, passing the limit was not always enough; inconclusive means no clear call, values can overlap the other calls;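 further: luminescence divided by OD600 gain over 9 h not by final OD600 alone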
Numbers without * were called inactive; ? = inconclusive; / = not tested or not shown. Only some compounds are listed: those with a hit (about 1.8% of all), similar ones and a draw of the others.

SMILES | ARNT-TACC3 inh | Mot1-301 SUMO | A1 inh | aDG glyco act | AI-2 QS mod
CN1CCc2c(sc(NC(=O)c3ccc(S(=O)(=O)N4CCOCC4)cc3)c2C(N)=O)C1 | -6 | -15 | 0 | 1 | 14
O=C(c1ccccn1)N1CCN(c2cccc(C(F)(F)F)c2)CC1 | -7 | 363* | 0 | 0 | 26
COc1ccc(-c2nnn(CC(=O)N3CCOCC3)n2)cc1 | 1 | -4 | 0 | 0 | 11
Cc1cccc(C(=O)NC(=S)NNC(=O)Cc2ccccc2)c1 | -1 | -20 | 0 | 0 | -91*
COc1ccc(OC)c(-c2cc(C(=O)Nc3c(C)nn(Cc4ccccc4C)c3C)no2)c1 | 0 | -16 | 0 | 1 | -4
CCOC(=O)C1CCN(C(=O)c2cc(S(=O)(=O)N3CCOCC3)c(Cl)cc2Cl)CC1 | -3 | 285* | 0 | 0 | 34
Cc1ccc(/C=N/Nc2ccc(C(=O)O)cc2)s1 | -3 | 0 | -9 | 0 | -95*
COc1cccc(/C=N/NC(=O)c2cnccn2)c1O | 58* | 13 | -3 | 0 | 8
S=c1[nH]nc(-c2ccccn2)n1/N=C/c1cccc(Cl)c1 | 61* | -23 | 0 | 0 | 13
COc1ccc(C(NC(C)=O)c2ccc3cccnc3c2O)c(OC)c1 (stereo unspecified) | 64* | 96 | -1 | 0 | -6
C[C@@H]1CN([C@H](C)CO)C(=O)c2cc(C3=CCCC3)cnc2O[C@H]1CN(C)C(=O)C1CCCCC1 | -6 | / | / | / | /
CC(=O)Nc1nc(C)c(C(C)=O)s1 | -2 | 341* | 0 | 0 | 9
COc1ccc(C(=O)N/N=C/c2cccnc2)cc1 | 6 | -6 | -1 | 0 | -1
C=CCN=C1N[C@@H](c2cccc(C(F)(F)F)c2)C(C(=O)OC)=C(C)N1CC | 0 | 245 | 0 | 0 | 8
COc1cccc(Cn2cnc3c(NS(=O)(=O)c4ccc(Cl)cc4Cl)c(C)c(C)cc32)c1 | -15 | -6 | 0 | 0 | -2
COc1cccc(N2C(=O)CC(N3CCN(C(=O)c4ccco4)CC3)C2=O)c1 (stereo unspecified) | -9 | -19 | 0 | 0 | 16
COC(=O)C[C@H]1C[C@H]2c3cc(N(C)C)ccc3O[C@H]2[C@H](CO)O1 | 34 | / | / | / | /
Cc1ccc(-n2c(C)c(C)c3c(NCCO)ncnc32)cc1 | 27* | -7 | 0 | 0 | 17
CCOC(=O)c1c(N)sc(C(=O)N2CCCC2)c1C | / | 1 | 1 | 0 | 21
COc1cc(/C=N/NC(=O)Cc2csc(C)n2)ccc1OCC(C)C | 0 | / | 0 | 0 | 4
Cc1cc(C)c(S(=O)(=O)N2CCCOC2CNC(=O)C(=O)NCCCn2ccnc2)c(C)c1 (stereo unspecified) | -17 | -18 | 0 | 0 | 14
O=C(C[C@H]1CC[C@@H]2NC[C@H](O)COC[C@H]2O1)Nc1ccc(-c2ccccc2)cc1 | 10 | / | / | / | /
Cc1cccc(C(=O)Nc2cccc(C(=O)N/N=C/c3ccccn3)c2)c1 | 71* | -4 | 0 | 0 | 34
O=C(CN1CCOc2ccccc21)NCc1ccco1 | 0 | -7 | 0 | 0 | 3
CCNc1nc(NCC)nc(C(=O)NN)n1 | 75* | 78 | -1 | 0 | 8
SMILES | ARNT-TACC3 inh | Mot1-301 SUMO | A1 inh | aDG glyco act | AI-2 QS mod
CCCCCCNC(=O)CCCCCNS(=O)(=O)c1ccc(OC)cc1 | 0 | 42 | 0 | 0 | 20
Cc1cccc(NC(=O)/C(C#N)=C/c2cccc([N+](=O)[O-])c2)n1 | -3 | 483* | 1 | 0 | 27
COc1cccc(CCNC(=O)CC2C(=O)NCCN2Cc2ccc(C)o2)c1 (stereo unspecified) | -21 | 15 | 0 | 1 | -7
O=C(COC(=O)c1ccc(O)cc1O)Nc1ccc(Cl)cn1 | -15 | 14 | -1 | 2 | -83*
Cc1nc(-n2[nH]c3c(c2=O)CCCC3)[nH]c(=O)c1Cc1ccccc1 | 59* | 63 | 0 | 1 | 132
CN1C(=O)c2cc(NS(C)(=O)=O)ccc2OC[C@@H]2O[C@H](CC(=O)O)CC[C@@H]21 | -9 | / | / | / | /
CCCc1cc(=O)oc2cc(OCC(=O)NCc3ccccn3)ccc12 | -5 | -4 | 0 | 0 | 3
COc1cc(C=NNC(=O)c2ccccc2NS(=O)(=O)c2cccs2)cc(OC)c1O | 12 | -33 | 1 | 0 | /
COc1ccc(C(=O)c2ccc(-c3ccc(OC)cc3)nc2)cc1 | 4 | / | / | 0 | 6
CCN(CC(=O)NC(C)(C)C)C(=O)COc1c(Cl)cc(Cl)c2ccc(C)nc12 | 13 | 81 | 0 | 0 | -81*
CC1C(=O)C(C)C(c2ccco2)NC1c1ccco1 (stereo unspecified) | -1 | -17 | 0 | 0 | 0
CCOc1ccc(C(=O)N/N=C/c2cccc3cccnc23)cc1 | 65* | -5 | 0 | 0 | 78
CCN1CCN(C(=O)c2cc3cc(Cl)ccc3[nH]2)CC1 | -6 | 155 | 0 | 0 | -77*
CCCCC[C@@H]1C=C(C(=O)O)[C@H](c2ccc(CC)cc2)N1S(=O)(=O)c1ccc(C)cc1 | -3 | 354* | 1 | 0 | /
Cn1c(=O)c2c(nc(N3CCN(C(=O)c4ccco4)CC3)n2CCSc2ncccn2)n(C)c1=O | 5 | 3 | 0 | 0 | 13
C[C@H]1[C@H](C)CC[C@]2(C(=O)O)CC[C@]3(C)C(=CC[C@@H]4[C@@]5(C)C[C@@H](O)[C@H](O)C(C)(C)[C@@H]5CC[C@]43C)[C@H]12 | -7 | 510* | 0 | 0 | 24
NC(=O)c1cccnc1Oc1ccccc1 | -5 | 350* | 0 | 0 | 12
Cc1c(O)ccc(/C=N/Nc2ncccc2[N+](=O)[O-])c1O | -7 | -17 | -7 | 5.8* | 5
O=C(COC(=O)CNC(=O)c1ccccc1F)Nc1nnc(-c2ccccc2)o1 | 41 | -5 | 0 | 0 | 19
O=C(CCCCC(=O)NN=Cc1ccccc1O)NN=Cc1ccccc1O | -2 | / | / | 1 | /
CCNc1nc(Oc2ccc(F)cc2)cc(C(F)(F)F)n1 | -1 | 943* | 0 | 0 | -4
Oc1cc(NCc2ccc(Cl)cc2)cc2cccnc12 | 37* | -12 | -1 | 1 | /
O=C(CNC(=O)c1ccco1)NCC(=O)OCc1ccc(Cl)cc1 | / | -20 | 0 | 0 | /

From PubChem BioAssay
